Screen size: about 290,000 compounds; about 3,000 (1%) were called active. Many of the other results were omitted from the sample, so actives are more common in it than they were. Values without a mark were called inactive. Rule as the data show it: active = inhibition mostly above about 36% (no sharp cut-off); inactive = mostly below about 34%.
experiment: inhibition of NOD1-driven NF-kB reporter – cell-based, luminescence, uHTS, primary screen (AID 1578); conditions: NOD1-driven NF-kB luciferase reporter cells, at 4 µM, hits give high values;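 also: HEK-293T reporter cells stimulated with the NOD1 agonist gamma-tri-DAP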

Row | SMILES | inhibition
1 | CCCOc1ccc(OCCCCNC(C)CC)cc1 (stereo not drawn) | 0.5%
2 | Cc1ccc(C(=O)Nc2cccc(C(F)(F)F)c2)cc1Nc1ccccn1 | -7.5%
3 | C/C(=N\NC(=S)Nc1cccc(C)c1)c1ccccc1 | -16.7%
4 | O=C(Cn1c(=O)oc2cc(S(=O)(=O)N3CCCC3)ccc21)N1CCN(c2ccccn2)CC1 | -8%
5 | CS(=O)(=O)N1CCN(c2ccccc2NC(=O)c2cc(Br)ccc2Cl)CC1 | -10.8%
6 | Cc1nc(CN(C)C(=O)c2cc(COc3c(F)cccc3F)on2)cs1 | -40.5%
7 | O=S(=O)(c1cccc(-n2cnnn2)c1)N1CCOCC1 | -8.4%
8 | COc1ccc(NC(=O)C(NC(=O)c2ccc(=O)[nH]c2)c2ccccc2)cc1 (stereo not drawn) | -7.3%
9 | CC(=O)c1c(C)[nH]c(C(=O)Nc2nc(C)cs2)c1C | 12.4%
10 | O=C1CCCCC1Sc1nnc(-c2ccc3c(c2)OCO3)o1 (stereo not drawn) | 87.4% (active)
11 | C=C(C)CN(CC)C(=O)c1ccc(OC2CCN(S(=O)(=O)N(C)C)CC2)cc1 | 59.3% (active)
12 | O=C(N/N=C/c1ccc(OCC(=O)N2CCOCC2)cc1)c1ccccc1Cl | -15.5%
13 | CC(C)C1Cc2c(sc3c2c(=O)n(Cc2ccccc2)c2nncn32)CO1 (stereo not drawn) | 12.9%
14 | O=C(Nc1sc2c(c1C(=O)O)CCC2)c1ccccc1Cl | 17.5%
15 | CCOCCCNC(=O)NC(=O)CN1CCN(S(=O)(=O)c2ccc3c(c2)OCCO3)CC1 | -47%
16 | CC1Oc2ccccc2N(CC(=O)NCc2ccc3c(c2)OCO3)C1=O (stereo not drawn) | -48.9%
17 | CC(=O)Nc1ccc(NC(=O)COC(=O)/C(=C/c2ccccc2)n2nnnc2C)cc1 | -15.3%
18 | CCN(CC)C(=S)SCC(=O)Nc1nc(-c2ccccc2)c(-c2ccccc2)o1 | 72.2% (active)
19 | CC(C)(C)c1nnc(N/N=C/c2ccc(Br)cc2)n(N)c1=O | -33.2%
20 | N#Cc1cc(C(=O)c2ccccc2O)cn(-c2nccs2)c1=O | -9.7%
21 | CC(C)(C)c1ccc(C(=O)c2c[nH]c(C(=O)NCCCN3CCOCC3)c2)cc1 | -19.7%
22 | CC(Sc1nc(N)c2c3c(sc2n1)CSC(C)(C)C3)C(=O)Nc1ccccc1 (stereo not drawn) | 66.5% (active)
23 | NC1=NC(=O)C(CC(=O)Nc2ccc3c(c2)OCO3)S1 (stereo not drawn) | -24.1%
24 | COc1cc2ncnc(NCc3cc(F)ccc3F)c2cc1OC | 0.3%
25 | Cc1[nH]nc(SCC(=O)Nc2cccc(O)c2)c1[N+](=O)[O-] | -37.4%

Row | SMILES | inhibition
26 | CN(C)c1ccc(-n2cccc2/C=C/[N+](=O)[O-])cc1 | -0.1%
27 | Nc1c(S(=O)(=O)O)cc(NC(=O)c2ccccc2)c2c1C(=O)c1ccccc1C2=O | 11.8%
28 | O=C(Nc1nc(-c2nc3ccccc3s2)cs1)c1ccc(S(=O)(=O)N2CCOCC2)cc1 | 47.5%
29 | O=C(/C=C/c1ccccc1)Nc1ncn[nH]1 | 59.8% (active)
30 | COc1ccccc1OC(=O)Cc1cccc2ccccc12 | 63.8%
31 | COCCn1c(C)cc(C(=O)CSc2nc3ccccc3s2)c1C | 54%
32 | COc1ccc(S(=O)(=O)Nc2ccc(O)c(Sc3ncn[nH]3)c2)cc1 | -28.8%
33 | CN(CCc1ccccn1)C1CCCN(S(=O)(=O)c2ccccc2)C1 (stereo not drawn) | -25.2%
34 | O=[N+]([O-])c1cccc(CN2CCCCCC2)c1 | 82.1% (active)
35 | COc1ccc(C(=O)N/C(N)=N/c2nc3ccccc3o2)cc1 | -46.2%
36 | COc1ccc2nc(SCC(=O)Nc3nccs3)[nH]c2c1 | -39.1%
37 | Cc1nc2sc(-c3ccccc3)cc2c(=O)n1N | 29.8% (active)
38 | O=c1cnc2ccccc2n1Cc1ccccc1C(F)(F)F | -40.7%
39 | COc1ccc(-n2cc(CNC3CCC(O)CC3)c(-c3cccc(F)c3)n2)cc1 (stereo not drawn) | 51.1% (active)
40 | O=C(c1cc(-c2ccc(F)cc2)on1)N1CCCCCC1 | -53.7%
41 | CC(C)(C)C1=C(C#N)C(c2cccnc2)C(C#N)=C(N)O1 (stereo not drawn) | 19.8%
42 | Cc1cc(NC(=O)Nc2ccc(Cl)cc2)n(C)n1 | -7.2%
43 | CCSC1=N/C(=C\c2ccccc2)C(=O)N1c1ccc(OC)cc1 | 30.2%
44 | Cc1nc2c(ccc3nc(NC(=O)Cc4ccccc4)sc32)s1 | -51.4%
45 | CCN(CC)CCNCc1cc(Br)ccc1OCC(=O)NCc1ccccc1 | 7.4%
46 | O=C(Nc1cccnc1)OC1CCCC1 | -40.3%
47 | CN(C)CCCn1c(N)c(C#N)c2nc3ccccc3nc21 | 5.6%
48 | COc1ccccc1N(C(=O)CCl)c1cn(C(C)=O)c2ccccc12 | 93% (active)
49 | CC[C@@H]1CC=C[C@H]2[C@H]1C(=O)N(Cc1ccccc1)[C@H]2c1ccc(C(F)(F)F)cc1 | -2.1%
50 | CN1CCN(C(=O)/C(=C/c2ccccc2F)NC(=O)c2ccccc2)CC1 | -17.7%

Row | SMILES | inhibition
51 | COC(=O)c1c(C(=O)OC)c(-c2ccc(Cl)c(Cl)c2)n2c1CCC2 | -14.5%
52 | CCCCN(C)Cc1cc(=O)oc2ccc3ccccc3c12 | -5.4%
53 | CCOP(=O)(OCC)C(NC(=O)Nc1ccccc1)c1ccccc1 (stereo not drawn) | -11.6%
54 | CC(=O)C(C)n1c(CN2CCN(C(=O)c3ccco3)CC2)nc2c1c(=O)n(C)c(=O)n2C (stereo not drawn) | -0.4%
55 | O=C(CCn1nnc2ccccc21)N1CCN(c2ccccc2)CC1 | 7.2%
56 | CC1=C(C)C(=O)C(N2CCOCC2)=CC1=O | -11.2%
57 | O=C(CCc1nnc(CCC2CCCCC2)o1)NCCc1ccccn1 | -21.2%
58 | Cc1ccc(NC(=O)c2cc(-n3cnnc3)ccc2Cl)c(C)c1 | 63.4% (active)
59 | CCOc1cc(/C=C(/NC(C)=O)C(=O)O)cc(Cl)c1OCc1cccc(Br)c1 | -9.8%
60 | Cc1cc(-c2ccc(C)c(S(=O)(=O)N3CC(=O)Nc4ccccc43)c2)on1 | -2.5%
61 | CCC(C)(C)NC(=S)Nc1ccccc1C | -38.1%
62 | Cc1cccc(N2CCN(C(=O)NC3CCCCC3)CC2)c1C | -19.6%
63 | COC(=O)CCCCC1SCC2NC(=O)NC21O (stereo not drawn) | -2.5%
64 | N#C/C(=C\c1ccc(O)c([N+](=O)[O-])c1)C(=O)NCc1ccccc1 | -13.6%
65 | CCC(CC)C(=O)N1c2ccc(F)cc2CCC1C (stereo not drawn) | 8%
66 | COc1ccccc1OCc1ccc(C(=O)N2CCOCC2)o1 | -11%
67 | CC(C)C1Nc2ccc(C(=O)NCc3ccco3)cc2NC1=O (stereo not drawn) | -8.3%
68 | COC(=O)c1sccc1NC(=O)CSc1ccccc1NS(=O)(=O)c1ccc(Cl)cc1 | 44.2%
69 | CC1=C/C(=N\NC(=S)NCCc2ccccc2)CC(C)(C)C1 | -43.4%
70 | CCOc1ccc(-c2[nH]ncc2Oc2cccc(OC)c2)c(O)c1 | 10.8%
71 | COc1ccc(NC(=O)CCC(=O)Nc2nnc(CC(C)C)s2)cc1Cl | -5.8%
72 | COc1ccc(-c2nc(C#N)c(N3CCN(c4cccc(Cl)c4)CC3)o2)cc1OC | 5.2%
73 | COc1ccc(-n2c(Cc3cccn3C)nnc2SCC(=O)Nc2ccccc2OC)cc1 | 55%
74 | CC(C)OC(=O)CC(=O)CSc1nc2c(cc1C#N)CCCCC2 | -26.3%
75 | CCCCOc1ccc(CN2CCSCC2)cc1 | -28.4%

Row | SMILES | inhibition
76 | Cc1ccc(CN2CCN(Cc3cccn3-c3ccc(Cl)cn3)CC2CCO)o1 (stereo not drawn) | -17.4%
77 | COc1ccc(NC(=O)CC(C(=O)O)N2CCCCC2)cc1 (stereo not drawn) | 2.5%
78 | CCN(CC)S(=O)(=O)c1cccc(C(=O)N/N=C/c2ccc(N3CCOCC3)cc2)c1 | -29.1%
79 | CCOC(=O)c1nn(-c2ccccc2)c2nnc(Cc3ccccc3)c(=O)n12 | 45.2%
80 | O=[N+]([O-])c1ccccc1C1Nc2cccc3cccc(c23)N1 | 105% (active)
81 | COc1ccc(S(=O)(=O)NNC(=O)C2CC(c3cccnc3)=NO2)cc1 (stereo not drawn) | -24.9%
82 | O=C(CCC(=O)N1CCSc2ccccc21)NCc1cccc(Br)c1 | -27.1%
83 | CN(Cc1ccccc1)c1nc(N)c([N+](=O)[O-])c(Nc2cccc(F)c2)n1 | -10.7%
84 | COc1cccc(NC(=O)C2CC(=O)N(C)C(=Nc3cccc(F)c3)S2)c1 (stereo not drawn) | 13.8%
85 | CCN1CCN(C(=S)c2ccc(O)cc2)CC1 | -31%
86 | O=C(c1ccc2nc(-c3ccco3)c(-c3ccco3)nc2c1)N1CCN(c2ccccc2)CC1 | 3.4%
87 | CCCc1[nH][nH]c(=O)c1C(c1ccc(Cl)cc1)C(C#N)C#N (stereo not drawn) | 3.7%
88 | CC(C)CCNC(=O)c1ccc2c(SCC(=O)O)c3c(nc2c1)CCCC3 | -29.5%
89 | NC(=O)c1ccc(C(=O)N/N=C/c2cccc(Oc3ccccc3)c2)cc1 | -28.7%
90 | CCOc1cccc2c1OC1(C)CC2NC(=O)N1c1cccc(C(=O)N2CCN(c3ccccn3)CC2)c1 (stereo not drawn) | 76.5% (active)
91 | CCCNS(=O)(=O)c1ccc(CCC(=O)Nc2cc(Cl)ccc2Oc2ccccc2)cc1 | 79.1% (active)
92 | COc1cc(/C=N/NC(=O)C(=O)NCc2cccnc2)cc(OC)c1OC | -15.5%
93 | C[C@H](NC(=O)[C@@H]1Cc2ccccc2CN1)C(=O)NC1CCCC1 | -25.1%
94 | C/C(=N\NC(=O)c1cccc2ccccc12)c1cccs1 | -68.3%
95 | CS(=O)(=O)N(CCC#N)Cc1ccc(/C=C2\C(=O)Nc3ccccc32)o1 | 57.1% (active)
96 | CCC12CCCN3CCC4(C(=C(C(=O)OC)C1)Nc1ccccc14)C32 (stereo not drawn) | -7.2%
97 | Cc1ccc(NC(=O)Cn2ncc3c([nH]c4ccccc43)c2=O)cc1Cl | 1.5%
98 | CC(=O)/C(C#N)=C1\NC(=O)C(Cc2cc(Cl)ccc2Cl)S1 (stereo not drawn) | 55% (active)
